# Data: ChEMBL document CHEMBL4513216, “Probing the Open Global Health Chemical Diversity Library for Multistage-Active Starting Points for Next-Generation Antimalarials” (ACS Infect Dis, 2020)
# Out of some 68,000 compounds screened, about 2,700 (4%) showed an effect of 50% or more. Many of the other results were omitted from the sample, so strong results are more common in it than they were.
# Tested on: Plasmodium berghei
# Assay: Screen against P. berghei liver stage (PbLuc), transformed with Luciferase, at 2uM
# Type: functional, HepG2
# Settings: tested at 2 uM
row,SMILES,INHIBITION
1,COc1ccc(C)cc1CN(CC(N)=O)C(C)C,11.51%
2,CCOc1ncccc1C(=O)N1CCC(Nc2ccc(C)nn2)CC1,-23.94%
3,NC(=O)COc1cccc(CN2CCCC2c2ccc[nH]2)c1 (stereo not given),-4.58%
4,CN(C)S(=O)(=O)N1CCC2(CC1)CC(Oc1ccccn1)CO2 (stereo not given),56.78%
5,COCc1cn(C2CCN(C(=O)Cc3ccsc3)CC2)nn1,53.98%
6,OCCN1CC2(CCN(c3ccccc3)C2)C1,-55.62%
7,CCc1ccccc1OCC(=O)N1CCOCC1c1ncon1 (stereo not given),53.58%
8,CC(C)(C)Nc1nc(-c2cccnc2)c(-c2ccnc(NCCO)n2)s1,-31.71%
9,Cc1nc(C2CCN(S(C)(=O)=O)CC2)nc2c1CCC(=O)N2CC(C)C,0.12%
10,CC(=O)N1CCC2(CCCN(S(=O)(=O)c3ccccc3)C2)C1 (stereo not given),52.36%
11,CC(C)N1CC[C@H](c2nc3ccc(C(F)(F)F)cc3[nH]2)C1,4%
12,CCc1nccn1C1CCCN(C(=O)c2ccn(-c3ccccc3)n2)C1 (stereo not given),6.54%
13,O=C(Cc1ccc2c(c1)OCCO2)N1CCCC(n2cncn2)C1 (stereo not given),-7.15%
14,O=C(COCC1CC1)Nc1ncccc1O,25.23%
15,Cc1cc(NC(=O)CN2CCCC2c2noc(C(C)C)n2)no1 (stereo not given),21.12%
16,COc1ccc(NC(=O)C(c2cccc(F)c2)N2CCOCC2)cc1 (stereo not given),26.65%
17,COC1CCN(CCNC(=O)NCC(C)c2cccc(C)c2)CC1 (stereo not given),38.83%
18,Cc1ccc(O)c(CNCC(C)c2nc3ccccc3o2)n1 (stereo not given),35.36%
19,Cc1csc(C2(NCc3csc(C4CC4)n3)CCCC2)n1,-9.69%
20,NC(=O)NC(=O)CCSCc1coc(-c2cccc(Cl)c2)n1,16.25%
21,CCOCc1cccc(S(=O)(=O)Nc2ncc(C)s2)c1,44.59%
22,Cc1cccc(N2CC[C@@H]3CN(Cc4csc(C)n4)CCO[C@@H]3C2)n1,25.87%

row,SMILES,INHIBITION
1,CN(Cc1ccncc1)C1CC2(CCN(c3ncccn3)CC2)C1,36.48%
2,Cn1cnc2c1CCN(Cc1cccc(OCC(N)=O)c1)C2,3.9%
3,CC(C)c1ccc(OCCC(=O)N2CCC(CC(N)=O)CC2)cc1,31.19%
4,CCc1ccc(C(=O)N2CCN(CC(C)O)CC2)o1 (stereo not given),54.85%
5,CNS(=O)(=O)c1ccc(CNC(=O)c2cccc(C)n2)cc1,-9.17%
6,O=C(NCCn1nc2ccccn2c1=O)c1cc(C2CC2)[nH]n1,25.03%
7,COc1ccc(-c2cc3nc([C@H](C)NC(=O)C4CC4)nn3cn2)cc1,20.72%
8,COC(=O)CNC(=O)c1sccc1N(C)S(=O)(=O)c1ccc(Cl)cc1,3.38%
9,COc1cc(N2C[C@@H](C)[C@](O)(C3CC3)C2)ncn1,18.38%
10,CCCN1CCN(C(=O)c2ccc3ccccc3n2)[C@H]2CS(=O)(=O)C[C@H]21,57.21%
11,COC(=O)[C@@H](Nc1nc(C2CCCC2)nc2c1cnn2C)[C@@H](C)O,40.4%
12,CS(=O)(=O)Cc1nc(CN2CC=C(c3ccccc3)CC2)cs1,-4.26%
13,CS(=O)(=O)NCCNC(=O)NC1(c2ccc(Cl)cc2)CCC1,43.88%
14,Cc1cc(C(=O)N2CCCC(c3ccc(C(=O)O)cc3)C2)c(C)o1 (stereo not given),-56.9%
15,Nc1cc2c(nn1)CCN(C(=O)CC1CCCCC1)C2,38.76%
16,CNc1nc(N2CCN(Cc3ccsc3)C(CCO)C2)nc2c1CCC2 (stereo not given),35.43%
17,c1c(CN2CCCC2)nc2n1CCNC2,-102.41%
18,COC(=O)c1cccn1C1CCN(CCN2C(=O)CCC2=O)CC1,31.46%
19,COc1ccc(C[C@H]2CN(Cc3ccoc3)CC[C@@H]2OC)cc1,17.47%
20,CC(NC1CCCC1)c1ccccc1-n1cccn1 (stereo not given),21.28%
21,CC(NC(=O)COc1ccccc1I)C1CC1 (stereo not given),-3.87%
22,CCc1nc(CN2CCN(C(C)c3nc(C4CC4)no3)CC2)no1 (stereo not given),13.91%

row,SMILES,INHIBITION
1,CCOCC1CN(C(=O)c2cnoc2C)Cc2cn(C)nc21 (stereo not given),-10.98%
2,CN(C)CCN1CCC2(CCN(C(=O)c3ccc(F)cc3)CC2)C1=O,-16.42%
3,CC(C)c1nc(C2CCCN2CC(=O)N2CCNC2=O)no1 (stereo not given),57.33%
4,COc1ccc(C)c2c1N(C(=O)c1ccc3nnc(C)n3c1)CCC2,61.06%
5,CCC(=O)Nc1ccc(F)c(S(=O)(=O)NC(C)(C)C)c1,57.75%
6,CCc1cc(NCc2ccccc2CN2CCCC2)n2ncnc2n1,-23.61%
7,Cc1cccc(N2CCC3(CCCN3Cc3c(C)nn(C)c3C)CC2)n1,-28.5%
8,Cc1nnc2n1CCN(CCOc1cccc(C#N)c1)C2,33.82%
9,O=C(c1cccn1Cc1cccs1)N1CCC(C(=O)N2CCCC2)CC1,17.42%
10,CC(C)NC(=O)N1C[C@@H](F)[C@@H](OCc2nc3ccccc3o2)C1,16.47%
11,CCc1ncc2c(n1)CN(Cc1nnc(C)o1)CC2,59.18%
12,CN(Cc1cccc(Cl)c1)S(=O)(=O)N1CCOCC1,50.74%
13,COc1ccc(CNc2nnc(CC(C)(C)C)o2)cc1C#N,55.36%
14,CS(=O)(=O)N[C@H]1CCO[C@]2(CCN(C(=O)c3ccccn3)C2)C1,36.75%
15,O=C(Cc1ccc(CO)cc1)N1CCN(CC2CC2)[C@@H]2CS(=O)(=O)C[C@@H]21,63.46%
16,COc1cccc(OCCc2nc3c(cc2C(N)=O)CCC3)c1,23.18%
17,COCC1c2c(cnn2CC2CC2)CCN1Cc1ccc(OC)cc1 (stereo not given),-4.92%
18,c1cc(-c2noc([C@@H]3CCCN3CC3CC3)n2)cc(N2CCCC2)n1,74.33%
19,COc1ccc(C(O)CNC(=O)Nc2cc(C)nn2C)cc1 (stereo not given),34.83%
20,CCc1[nH]c2c(CNC(=O)C3CCS(=O)(=O)CC3)cc(C)cc2c1C,13.65%
21,CC1Oc2c(cccc2C(=O)N2CCN(CC(C)(C)O)CC2)NC1=O (stereo not given),-34.12%
22,Cc1nn(C)c(C)c1C1COCCN1C(=O)c1cc(F)ccc1F (stereo not given),21.52%

row,SMILES,INHIBITION
1,Cc1nc(C2(O)CCCNCC2)sc1CCOc1ccc(Cl)cc1 (stereo not given),25.23%
2,c1csc(-c2nc(CN3CCOC(Cn4cccn4)C3)co2)c1 (stereo not given),-25.44%
3,Cc1nnc(SCCC(=O)N(C)Cc2c(F)cccc2Cl)[nH]1,21.97%
4,Cc1noc([C@]23COC[C@H]2CN(C(=O)Cc2ccsc2)C3)n1,15.36%
5,CC(C)c1cc(C(=O)N2CCC3(CCc4ccccc4C(=O)N3)C2)on1 (stereo not given),9.9%
6,Cc1nc(C)c(C(=O)NCCNC(=O)Cc2cccc(F)c2)s1,30.91%
7,O=C1[C@H]2CN(Cc3ccncc3)C[C@H]2CN1c1cncnc1,54.41%
8,CS(=O)(=O)NCCNC(=O)Cc1ccc(Br)s1,12.55%
9,Cc1nc(NC(=O)c2nn(-c3ccc(F)cc3C)cc2O)n[nH]1,2.82%
10,Cc1cnn(CC2CN(Cc3nc4ccccc4s3)CCO2)c1 (stereo not given),53.98%
11,Cc1cnn(CC2CCCCN2C(=O)c2c(C)noc2C)c1 (stereo not given),-13.24%
12,Cc1cc2c(N3CCC(N(C)CCc4cnn(C)c4)CC3)ncnc2s1,-15.4%
13,O=C(CSC1CCCC1)N1CCN(C(=O)C2CC2c2cccs2)CC1 (stereo not given),10.39%
14,CN(Cc1cccnc1)C[C@@H]1OC[C@H]2CN(Cc3ccco3)CC[C@H]21,10.53%
15,CCN1CCN(C2CCN(Cc3nnc(C4CC4)o3)CC2)C1=O,-8.9%
16,Cc1cccc2c1OCCCC2NCc1nccn1Cc1ccccc1 (stereo not given),21.72%
17,O=C(C1CN(c2ncc(F)cn2)CC12CCOCC2)N1CCOCC1 (stereo not given),-45.73%
18,Cc1nc(C)n(CC2CCCN(Cc3nc(C4CC4)no3)C2)n1 (stereo not given),-38.96%
19,Cc1nn(CCC#N)c(C)c1CCC(=O)N(C)C,-57.94%
20,COCCCNC(=O)CN(C)C(=O)c1cc(C)ccc1N(C)C(C)C,-61.5%
21,O=C(CN1C(=O)CCNC1=O)N1CCC2(CCc3ccccc32)CC1,12.3%
22,Cn1cc(CN2CC[C@@H]3[C@@H](CCC(=O)N3CCc3c[nH]cn3)C2)cn1,-21.16%

row,SMILES,INHIBITION
1,CC(C)N1C(=O)CN(CCCO)CC1(C)C,-4.81%
2,COc1cc(NCc2ncc[nH]2)ccc1Br,44.23%
3,CC(C)(C)c1nc(CN2CCCC(Cn3cncn3)C2)cs1 (stereo not given),80.49%
4,CCOc1ncccc1CNS(=O)(=O)c1ccc2c(c1)CCCC(=O)N2,20.35%
5,COc1cc(OC)cc(C(=O)NCCCNc2ncccn2)c1,57.75%
6,Cc1c(CN2CCCC(O)C2)[nH]c2ccc(F)cc12 (stereo not given),-1.51%
7,CC1CCN(S(=O)(=O)N2CCCC(c3cccc(C(=O)O)c3)C2)CC1 (stereo not given),-18.41%
8,O=C(C1CC1)N1CCC2(CCN2Cc2ccc(F)cc2)C1 (stereo not given),31.52%
9,Cc1cccc(C(=O)N2CCC3(CC2)CC(c2cnn(C)c2)CO3)c1 (stereo not given),11.79%
10,CCc1noc(CS(=O)(=O)Cc2ccccc2Cl)n1,61.32%
11,O=C1CCCN1Cc1nnc(SCc2ccc3c(c2)CCC3)o1,52.31%
12,CCC(CC)NC(=O)c1ncn2c1CN(CC)S(=O)(=O)c1ccccc1-2,14.52%
13,Cc1ncc(CNC(=O)CCc2ccccc2F)c(C2CCCN2C)n1 (stereo not given),4.66%
14,Cn1ccnc1CNCCNc1ncc(Cl)cc1Cl,57.43%
15,CN(CCCc1ccc(C(F)(F)F)cc1)Cc1nccn1C,59.08%
16,Cc1nc(CCNC(=O)NC2CCN(c3ncccn3)CC2)cs1,-17.45%
17,Cc1noc(-c2ccc(Oc3cccc(CN4CCCC4)c3F)nc2)n1,-9.95%
18,Cn1ncnc1-c1ccnc(N2CCC(C(O)c3cccs3)CC2)n1 (stereo not given),39.98%
19,COc1ncccc1CNC(=O)c1c[nH]c(=O)c(Br)c1,37.18%
20,CCN(CCS(=O)(=O)CC)CC1CCCO1 (stereo not given),1.03%
21,Cc1cnc(N2CCCC3(COCCN(c4ccc(C)nn4)C3)C2)nc1 (stereo not given),20.21%
22,Cc1nc(CN2CCOCC23CCN(c2ccc(C#N)cc2)CC3)cs1,-30.38%
